# Results from PubChem BioAssay AID651558 (National Center for Advancing Translational Sciences (NCATS), 2012).
# Out of some 1,200 compounds screened, about 480 (40%) were called active. Another 29% or so got no clear call; they are omitted. The call rests on the fitted dose curve; in most records, active means well fitted inhibition curve with a large enough effect; inconclusive means small, poorly fitted or top-dose-only effect; inactive means no such curve, though single readings can be large or run the other way. Some of the results follow.
# Assay: qHTS Assay to Find Inhibitors of Chronic Active B-Cell Receptor Signaling: Hit Validation in Primary Screen; further: nearly all actives have a fitted effect of over 75% in size
# Conditions: ABC-DLBCL IkB-luc/CBR ratio luminescence, 4 h; series mostly up to 46.1 µM; activity change, negative = inhibition: at the top concentration
# Outline: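 TMD8 ABC-DLBCL cells carrying doxycycline-inducible IkBa-green luciferase fusion and free red luciferase, 0.5% FBS, dosed 46 uM–3 nM with doxycycline for 4 h at 37C. Green/red luminescence ratio normalized to basal and 10 uM MG-132.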
# On the % scale 0 is the no-effect control and ±100 the full control effect; potency means the concentration at half of the fitted maximal effect.
Structure (SMILES),Potency,"activity change, negative = inhibition"
CCOc1ccc(N(CC(=O)Nc2ccccc2OC)S(=O)(=O)c2ccccc2)cc1,5.17 µM (active),–
S=C(NCc1ccc2[nH]c3c(c2c1)CCCC3)Nc1ccccc1,–,37.4% (inactive)
CCC(=NCCc1c(C)[nH]c2ccc(C)cc12)C1=C(O)CC(c2ccccc2)CC1=O (stereo not drawn),0.82 µM (active),–
Cc1c(CCC(=O)N2CCC(C(=O)O)(c3ccccc3)CC2)c(=O)oc2cc3oc4c(c3cc12)CCCC4,–,-14.9% (inactive)
CCOc1cc(C(=O)N/N=C(\C)Cc2ccc(OC)cc2)cc(OCC)c1OCC,–,-7.54% (inactive)
C/C(=N\NC(=O)C(C)n1nc(C)c([N+](=O)[O-])c1C)c1ccccc1O (stereo not drawn),–,-4.79% (inactive)
COc1ccccc1N1CCN(C(=O)c2cc(=O)c3cc(C)cc(C)c3o2)CC1,1.03 µM (active),–
COc1ccc(/C=N/NC(=O)COc2ccccc2-c2ccccc2)cc1,2.59 µM (active),–
COc1cc2c(c(OC)c1OC)-c1ccc(OC)c(=O)cc1[C@@H](NC(C)=O)CC2,0.206 µM (active),–
Oc1ccc(CNc2ccccc2F)c2cccnc12,–,0.438% (inactive)
COc1ccccc1-c1nc2c3ccccc3nc(=S)n2[nH]1,–,-12.7% (inactive)
O=C(NC(=S)Nc1cccc(F)c1)c1cccc([N+](=O)[O-])c1,–,-2.56% (inactive)
CCCCC(=O)O[C@]1(C(=O)CO)CC[C@H]2[C@@H]3CCC4=CC(=O)CC[C@]4(C)[C@H]3[C@@H](O)C[C@@]21C,–,-25.2% (inactive)
O=C(N/N=C/c1ccccc1)c1[nH]c2ccc(Br)cc2c1-c1ccccc1,0.517 µM (active),–
CC(NC(=O)c1ccc(S(=O)(=O)NCc2ccco2)cc1)c1ccc(F)cc1 (stereo not drawn),–,-8.65% (inactive)
O=C(Oc1c(CN2CCOCC2)cc(Cl)c2cccnc12)c1cccs1,–,-6.17% (inactive)
CCC1=Nc2cc(C(=O)NCc3ccco3)ccc2Sc2ccc(Cl)cc21,2.91 µM (active),–
CCOc1cc(NC(=O)CCl)c(OCC)cc1NC(=O)CCl,5.8 µM (active),–
CCOc1ccc(S(=O)(=O)N(CC(=O)NN=C2CCN(C)CC2)c2ccc(C)cc2)cc1,–,-1.14% (inactive)
O=C(Oc1c(CN2CCOCC2)cc(Cl)c2cccnc12)c1ccccc1Cl,–,-4.71% (inactive)
COC(=O)c1ccc(C)c(NS(=O)(=O)c2ccc3c(c2)OCCO3)c1,9.2 µM (active),–
Cc1ccc(S(=O)(=O)N2CCN(C(=O)CSc3n[nH]c(N)n3)CC2)c(C)c1,–,-6.01% (inactive)

Structure (SMILES),Potency,"activity change, negative = inhibition"
COc1ccccc1C1=NOC(COc2ccc3c(C)cc(=O)oc3c2)C1 (stereo not drawn),8.2 µM (active),–
COc1cc(C(=O)O/N=C(\N)c2ccc([N+](=O)[O-])cc2)cc(OC)c1OC,–,51.1% (inactive)
CCOC(=O)C1CCN(S(=O)(=O)c2c(Cl)ccc3nonc23)CC1,5.8 µM (active),–
COc1ccc(COc2cc(-c3cccc(OC)c3)nc3ccc(N)cc23)cc1,2.91 µM (active),–
COc1ccccc1C1CC(=O)Nc2cc3c(cc21)OCCO3 (stereo not drawn),16.4 µM (active),–
Cc1cc2nc(/C=C/c3cccnc3)[nH]c2cc1C,1.03 µM (active),–
COc1ccc(S(=O)(=O)N2c3ccccc3OCC2C)cc1 (stereo not drawn),16.4 µM (active),–
CCc1ccc(S(=O)(=O)Nc2ccc(-c3ccc4nnc(C)n4n3)cc2)s1,14.6 µM (active),–
O=C(CSc1ncccc1C(=O)O)c1ccc2ccccc2c1,–,-0.833% (inactive)
CCC1CCCCN1C(=S)NC(=O)c1cccs1 (stereo not drawn),–,-5.2% (inactive)
CCc1ccccc1NC(=S)N=Nc1c(O)n(C)c2ccc(S(=O)(=O)N3CCOCC3)cc12,–,26.3% (inactive)
NNC(=O)c1cc2cc(OC(F)(F)F)ccc2[nH]1,–,0.4% (inactive)
Cc1ccsc1/C=N/NC(=O)c1cc(-c2ccncc2)nc2ccccc12,1.64 µM (active),–
CCOC(=O)c1[nH]c(C)c(C(=O)N2CCc3ccccc32)c1C,4.61 µM (active),–
Cc1ccc(C)c(NS(=O)(=O)c2ccc(-c3cnc(C4CC4)o3)cc2)c1,1.03 µM (active),–
O=C(NN=C1CCCC1)c1[nH]c2ccc(Cl)cc2c1-c1ccccc1,13 µM (active),–
CCc1ccc(CCC(=O)Nc2ncc(Cc3ccccc3Cl)s2)o1,2.91 µM (active),–
Cc1ccc(C)c(/C=N/NC(=S)NC(C)C)c1,–,-8.95% (inactive)
Cc1cn(-c2cccnc2)c(C)c1CNC[C@H]1O[C@@H](n2cnc3c(N)ncnc32)[C@H](O)[C@@H]1O,–,34.9% (inactive)
ClC(Cl)(Cl)c1nc2ccccc2n2nncc12,18.4 µM (active),–
Cc1cc(C(=O)OCC(=O)NCc2ccco2)c(C)n1-c1ccc(F)cc1,–,38.7% (inactive)
O=C(CSc1cccc[n+]1[O-])CSc1cccc[n+]1[O-],–,-7% (inactive)

Structure (SMILES),Potency,"activity change, negative = inhibition"
CCOC(=O)COc1cccc2c(=O)n(CC(=O)NCc3ccccc3)ccc12,–,41.5% (inactive)
Cc1ccc(N2C(=O)c3cccc4c(N)ccc(c34)C2=O)c2cccnc12,0.461 µM (active),–
COc1ccc(C(=O)N/N=C/c2ccccc2OC(=O)c2ccccc2)cc1,0.651 µM (active),–
COc1ccc(/C=N/Nc2nccnc2Cl)c(OC)c1,23.1 µM (active),–
COc1ccc(OC)c(/C=C/c2ccc3cccc(O)c3n2)c1,20.6 µM (active),–
O=C(c1cc([N+](=O)[O-])ccc1N1CCOCC1)N1CCN(c2ccccc2)CC1,3.26 µM (active),–
COC(=O)C1=C(C)NC(C)=C(C(=O)OC)C1/C=C/c1ccccc1,20.6 µM (active),–
Cc1ccc(/C=N/NC(=O)C2COc3ccccc3O2)s1 (stereo not drawn),23.1 µM (active),–
COc1cccc(-c2nnc(Nc3nc4c(F)cccc4s3)o2)c1,0.326 µM (active),–
Cc1onc(-c2ccccc2)c1-c1nc2cc(Cl)ccc2c(=O)o1,2.31 µM (active),–
NNC(=O)c1[nH]c2ccc(Cl)cc2c1-c1ccccc1,–,-12.8% (inactive)
Cc1cc(=O)oc2cc(OCC3CC(c4ccccc4Cl)=NO3)ccc12 (stereo not drawn),2.59 µM (active),–
C(=N\Nc1nc2ccccc2s1)/c1ccccn1,14.6 µM (active),–
CCN(CC)c1ccc(/C=N/NC(=S)NC)c(O)c1,–,84.8% (inactive)
O=S1(=O)[C@H]2C[C@H](CO)O[C@@]2(CO)CN1Cc1ccc(-c2cccc(Cl)c2)cc1,–,-24.2% (inactive)
O=C(OCC(O)CO)c1ccccc1Nc1ccnc2cc(Cl)ccc12 (stereo not drawn),20.6 µM (active),–
NNC(=O)c1[nH]c2ccc([N+](=O)[O-])cc2c1-c1ccccc1,–,2.28% (inactive)
COCCNC(=S)N/N=C(\C)c1ccccc1F,–,-7.26% (inactive)
Cc1ccc(/C=N/NC(=O)c2cc(-c3ccncc3)nc3ccccc23)o1,5.17 µM (active),–
O=C(NC(=S)N1CCOCC1)c1cn(-c2ccccc2)nc1-c1ccccc1,–,-5.47% (inactive)
Cc1cc(C)c(S(=O)(=O)Nc2ccc3c4c(cccc24)CC3)c(C)c1,1.16 µM (active),–
CCN(CC(=O)NCc1ccc(F)cc1)C(=O)/C=C/c1ccc(OC)c(S(=O)(=O)NC(C)C)c1,18.4 µM (active),–

Structure (SMILES),Potency,"activity change, negative = inhibition"
O=C(O)CCCN1C(=O)/C(=C\c2ccccc2OCc2ccccc2)SC1=S,7.31 µM (active),–
CCCOc1ccccc1C1CC(=O)Nc2cc3c(cc21)OCCO3 (stereo not drawn),7.31 µM (active),–
COc1ccc(C2=NOC(C(=O)NCc3ccc(F)cc3)C2)cc1 (stereo not drawn),18.4 µM (active),–
CC1=C(C(=O)Nc2ccc(CC(=O)NCc3ccc(OC(C)C)cc3)cc2)SCCO1,1.3 µM (active),–
CCOc1cc(C(=O)N/N=C/C2CC=CCC2)cc(OCC)c1OCC (stereo not drawn),–,-4.55% (inactive)
COc1ccc(C2=Nn3c(nnc3C3CCCCC3)SC2)cc1OC,2.31 µM (active),–
Cc1cccc(-n2c3nc(=O)[nH]c(=O)c-3cc3cc([N+](=O)[O-])ccc32)c1,7.31 µM (active),–
O=C(Cc1ccc(-n2c(=O)c3ccccc3n(Cc3ccccc3Cl)c2=O)cc1)NCC1CCCO1 (stereo not drawn),2.59 µM (active),–
C=CCC(CC(O)COCCC)C(=O)NNC(=S)Nc1ccccc1 (stereo not drawn),–,-5.99% (inactive)
COc1cc(OC)c2c(c1)OC(=O)CC2c1cc(OC)c(OC)c(OC)c1 (stereo not drawn),–,-23.6% (inactive)
COc1cc2c(c(OC)c1OC)C(c1ccc(C)cc1)CC(=O)O2 (stereo not drawn),–,31.1% (inactive)
O=C(Cc1ccc(-c2ccccc2)cc1)NCc1ccccc1,0.517 µM (active),–
CCOc1ccccc1OCC(=O)N/N=C(\C)Cc1ccc(OC)cc1,–,-13.1% (inactive)
N#CC(C#N)=C(N)CSc1cccc[n+]1[O-],–,-7.23% (inactive)
COc1ccc(-c2cc(C(=O)NN)[nH]n2)cc1OC,–,-13.1% (inactive)
CCn1c2ccccc2c2cc(Nc3cc(C)nc4ncnn34)ccc21,16.4 µM (active),–
COc1ccc(-c2cnc3c(c2)CCC3(C#N)C#N)cc1,3.66 µM (active),–
C=CCn1c(SCC(=O)Nc2cccc(S(N)(=O)=O)c2)nc2sc(C)c(C)c2c1=O,5.17 µM (active),–
COC(=O)c1cn(C(=O)c2ccc(OC)cc2)c2ccccc12,–,38.5% (inactive)
COc1ccc(/C=N/NC(=O)CCn2cnc(-c3ccccc3)c2-c2ccccc2)cc1,2.31 µM (active),–
COc1ccc(/C=N\NC(=O)c2c(C)nc3ccc(Br)cn23)cc1,–,30.1% (inactive)
Cc1csc(N/N=C/c2ccccn2)n1,–,-0.0966% (inactive)

Structure (SMILES),Potency,"activity change, negative = inhibition"
COC(=O)c1cnc(Oc2ccc(NC(=O)NC(=O)c3c(OC)cccc3OC)cc2)cc1C(F)(F)F,1.84 µM (active),–
COc1ccc(C2CC(c3ccc(OC)c(OC)c3)=NN2C(=O)c2ccccc2)cc1 (stereo not drawn),6.51 µM (active),–
Cc1cc(NC2CCCCC2)nc2ccccc12,–,81.7% (inactive)
COc1ccc(/C=C/C(=O)c2cc(Br)ccc2OC(=O)c2ccco2)cc1OC,5.8 µM (active),–
O=C(O)CCCCCCCCc1cn(Cc2ccc(C(=O)c3ccccc3)cc2)nn1,–,31.6% (inactive)
Cc1ccc(N(C)S(=O)(=O)c2ccc(-c3cnc(C4CC4)o3)cc2)cc1,5.8 µM (active),–
CCOc1cc(/C=C2\CN(C)C/C(=C\c3ccc(O)c(OCC)c3)C2=O)ccc1O,6.51 µM (active),–
COC(=O)CCC(=O)NC(=S)Nc1sc(C)c(C)c1C(N)=O,4.61 µM (active),–
CCOC(=O)c1[nH]c(C)c(C(=O)c2cc(F)ccc2F)c1C,11.6 µM (active),–
S=c1c2c(nc3nc[nH]n13)CCC2,–,-4.25% (inactive)
COc1ccc(C2CC(=O)Nc3cc(OC)c(OC)cc32)cc1Br (stereo not drawn),20.6 µM (active),–
CCOc1c(Cl)cc(CNCC(C)C)cc1OC,–,-6.38% (inactive)
CCN1C(=O)c2cccc3c(S(=O)(=O)Nc4ccccc4O)ccc1c23,–,94.3% (inactive)
S=c1[nH]cnc2sc(-c3ccccc3)cc12,–,-6.35% (inactive)
CC(C)NC(=S)N=Nc1c(O)[nH]c2ccc([N+](=O)[O-])cc12,–,-7.83% (inactive)
NC(=O)c1c(NC(=O)CSc2nc(N)cc(=O)[nH]2)sc2c1CCCC2,9.2 µM (active),–
NCCNC(=O)Cc1cccc(NC(=O)Cc2ccc(Nc3ncnc4c3ncn4[C@@H]3O[C@H](CO)[C@@H](O)[C@H]3O)cc2)c1,1.46 µM (active),–
C/C(=N\NC(N)=S)c1cc(-c2ccccc2)c(-c2ccccc2)s1,–,-2.96% (inactive)
CC1=NN(C(N)=S)C(=O)C1N=Nc1cccc(C)c1 (stereo not drawn),–,21% (inactive)
CCOC(=S)SCC(=O)Nc1nc(-c2ccc(Br)cc2)cs1,3.66 µM (active),–
